The source of these data is ChEMBL document CHEMBL4513216, “Probing the Open Global Health Chemical Diversity Library for Multistage-Active Starting Points for Next-Generation Antimalarials” (ACS Infect Dis, 2020).

Screen size: about 69,000 compounds; about 8,600 (12%) showed an effect of 50% or more. Many of the other results were omitted from the sample, so strong results are more common in it than they were.

The test concerns Plasmodium berghei. Briefly: Screen against P. berghei liver stage (PbLuc), transformed with Luciferase, at 10uM. Format: functional, HepG2. Particulars: tested at 10 uM.
As to `CC(C)n1cc(C(=O)NCCCn2ccnc2)c2n[nH]c(=O)c-2c1`, the INHIBITION is -7.57%.
The same measure for `CN1CCCC1c1cc2cccnc2n1Cc1ccc(F)cc1` (configuration not stated): 30.85%.
For `CS(=O)(=O)NCC(Cc1cccc(F)c1)N1CCNC1=O` (configuration not stated), the INHIBITION is 15.7%.
The same measure for `CCCc1ncc(C(=O)N2CCOc3ncccc32)s1`: 63.8%; for `CNC(=O)CN1CCC(NC2CSCCc3ccccc32)CC1` (configuration not stated): -18.9%.
For the compound `CC(=O)N1CCN(C(C)C)CC(COc2ccccc2)C1` (configuration not stated), the INHIBITION stood at -6.92%.
Under `COc1cccc(CN2CCC(O)(c3ccc(C)cn3)CC2)c1OC` stands -57.5%; under `NC(=O)N1C[C@H](NC(=O)c2cscn2)[C@@H]2OCCC[C@@H]21`, 60.2%.
The same measure for `CN(CCC#N)C(=O)CCOc1cccc(F)c1`: -13.4%; for `CN(CC(=O)NS(=O)(=O)c1ccc(F)cc1)Cc1ccccc1`: 50%.
Under `CNC(=O)[C@@]12CCCN(c3ncccn3)[C@@H]1CN(C)C2` stands -17.4%; under `Cc1ccc(CN2CCc3c(nc4cc(C5CC5)nn4c3O)C2)s1`, 44.3%.
With `CN(C)c1ncccc1NC(=O)C1CN(Cc2ccccc2)CCO1` (configuration not stated), the INHIBITION came out at 85.1%.
The same measure for `CS(=O)(=O)N1Cc2ccccc2CC2(CCN(Cc3ccncc3)C2)C1` (configuration not stated): 38.3%.
As to `COc1cc(CN(C)CCc2ccncc2)c(SC)cc1OC`, the INHIBITION is reported as 32.7%.
Under `Cc1cc(Oc2ccccc2C)nc(C2CCCN2)n1` (configuration not stated) stands 4.41%; under `Cc1ccc(CN2CCC3(CCN(c4cnn(C)c4)C3=O)C2)s1` (configuration not stated), 1.94%.
`CC(=O)Nc1nc(C2CCN(C(C)=O)CC2)cs1`: the INHIBITION came to 27.9%.
Under `CN(C)Cc1cnc2n1CCN(C(=O)C1CC=CC1)CC2` stands 36.9%.
Under `O=C(c1ccc[nH]1)N1CCn2cc(CN3CCCC3)nc2C1` stands 18.8%.
For the compound `COc1cccc(-n2nnc(C(=O)N3CCC(C(N)=O)CC3)c2C)c1`, the INHIBITION worked out at 13.115%.
Under `COc1ccc(-c2nnc(SC(C)C(=O)NC(C)(C)C)[nH]2)c(OC)c1` (configuration not stated) stands 82.5%; under `Cc1nn(C)c2nc(N3CCCCC3c3cccnc3)sc12` (configuration not stated), 33.1%; under `CCc1ccc(NC(=O)N2C[C@@H]3C[C@H](C(=O)NC)[C@H](C2)O3)cc1`, 15%.
Regarding `COCCN1C[C@@H]2CCCO[C@@H]2[C@H](NC(=O)c2cnccn2)C1`, the INHIBITION was -17%.
As for `CCCN1CCC(NCc2cccc(CN3CCOC(C)C3)c2)CC1` (configuration not stated), the INHIBITION came out at 21.1%.
The same measure for `CC(C)C(c1cccnc1)N(C)C(=O)Cc1c(F)cccc1F` (configuration not stated): 41.8%.
In the case of `CSCCC(NC(=O)c1ccc2ccccc2n1)C(=O)NC(C)C` (configuration not stated), the INHIBITION turned out to be 40.5%.
Under `O=C([C@H]1CC[C@@H]2[C@@H](CCN2C2CCOCC2)O1)N1CCOCC1` stands 25.6%; under `CC(C)C(C)N(C)C(=O)COc1ccccc1C#N` (configuration not stated), 16.8%.
Turning to `c1cc(OCc2ccc3c(c2)OCO3)ccc1CNC1CC1`, the INHIBITION worked out at 73.4%.
The same measure for `CC(=O)N1CCC(c2cncc(Oc3ccccc3)n2)CC1`: 41.5%.
Under `CC(C)n1ccc2c(NC(=O)c3n[nH]c4c3CCC4)cccc21` stands 76.9%; under `Cc1ccc(S(=O)(=O)N2C[C@H](C3CC3)[C@@H](N)C2)cc1F`, 22.5%.
Under `CC(C)c1n[nH]c(C2CN(CCCS(C)(=O)=O)CCO2)n1` (configuration not stated) stands 0.914%; under `CCc1nnc(CNC(=O)CCC2CCCCN2C)s1` (configuration not stated), 6.72%.
In the case of `CC(C)(C)OC(=O)Cn1nc(C2CC2)cc(C(F)(F)F)c1=O`, the INHIBITION was found to be 32%.
The same measure for `O=C(O)c1ccc(CC2CCN(S(=O)(=O)N3CCOCC3)C2)cc1` (configuration not stated): 32.5%; for `Cc1ccc(N2CCCc3sc(C(=O)NCc4cccnc4)nc32)nn1`: 63.5%.
Under `CC(CN1CCCCCC1)NCc1cc(-c2ccco2)on1` (configuration not stated) stands 59.5%; under `Cc1cc(CN(C)CC(c2cccs2)N2CCOCC2)on1` (configuration not stated), -48.4%.
In the case of `COC(=O)c1cccc(C2CNCCN2C(C)=O)c1` (configuration not stated), the INHIBITION was 24.99%.
The same measure for `Cc1ccc(-c2cnn(CC(=O)NC(C)C)c2)cc1`: 45.7%; for `CN1CCO[C@@H]2CN(C(=O)COc3cccc(Cl)c3)C[C@@H]2C1`: 34.9%; for `CCc1csc(C2CCCN(C(=O)c3ccco3)C2)n1` (configuration not stated): 19.6%.
Under `CNc1nc2cn(Cc3ccc(Cl)cc3)c(=O)c-2c[nH]1` stands -14.7%; under `CCc1csc(C2CCCN(C(=O)c3cc(C4CC4)[nH]n3)C2)n1` (configuration not stated), 27.8%.
Under `c1cnnc(NCC2CN(Cc3ccon3)CCO2)c1` (configuration not stated) stands 50.5%; under `Cc1nnn2c1COCC(CNCc1nccs1)C2` (configuration not stated), -27.6%; under `O=C(CCc1nccs1)N1CCCC(n2cccn2)C1` (configuration not stated), 38.5%.
For the compound `CCN1CCCC1CNC(=O)Cc1c(-c2ccc(Cl)cc2)n[nH]c1C` (configuration not stated), the INHIBITION worked out at 14.4%.
The same measure for `CCN(Cc1ccccc1)C(=O)CN1CCCC(Cn2cncn2)C1` (configuration not stated): 63.9%.
The same measure for `CC(C)c1cc(N2CCC(C(C)N3CCCC3)CC2)n2nccc2n1` (configuration not stated): 73%.
The same measure for `C[C@@H]1C[C@@H]2CCN(Cc3ccncc3)C[C@H]2O1`: 15.9%.
As for `COc1ccc(Oc2ncccc2NC(=O)N2CCOCC2C)cc1` (configuration not stated), the INHIBITION was determined as 28.7%.
The same measure for `Cc1ccc(Cl)cc1N1CCC(CNC(=O)Cn2cccn2)C1` (configuration not stated): 10.083%.
On to `CSCC[C@H](N)c1nnc(SCc2cc(C)ccc2C)o1`, for which the INHIBITION is 12.5%.
Under `CC(NC(=O)Nc1cccnc1N1CCCC1)c1ccccn1` (configuration not stated) stands -17.9%; under `CC1(C(N)=O)CCCN(c2cnccn2)C1` (configuration not stated), 53.2%; under `CN(C)CC1CN(Cc2nc(-c3cccnc3)no2)CCO1` (configuration not stated), -50.5%.
Under `CC(NC(=O)NCCCc1n[nH]c(N)c1C#N)c1ccc(F)cc1` (configuration not stated) stands -25.8%; under `O=C(c1cc(-n2cnnn2)ccc1Cl)N1CCOCC1`, 30.8%.
Under `CCN(CC)C(CNCc1ccc(O)cc1)c1ccco1` (configuration not stated) stands 77.8%; under `O=C(c1ccccc1)N1CCO[C@@H]2CN(Cc3ccc[nH]3)C[C@@H]2C1`, 35.8%.
For `O=C1COC2(CCN(Cc3ccoc3)CC2)CN1CCn1cccn1`, the INHIBITION was found to be 0.804%.
Under `CC1N(c2cnn(C)c2)C(=O)COC12CCN(Cc1ccco1)CC2` (configuration not stated) stands 16.6%; under `COCC1CN(Cc2sccc2C)Cc2nnn(CC3CC3)c21` (configuration not stated), -42.9%; under `CC(C)c1nccc(N2CCN(CC(=O)N3CCOCC3)CC2)n1`, -0.96%.
Consider `CC(C)N1[C@@H](C(=O)NCC2CC2)C[C@@H]2CN(Cc3ccco3)C[C@@H]21`, for which the INHIBITION stood at -11%.
As to `Cn1cc(CN2CCCC(CCc3ccc(F)c(F)c3)C2)cn1` (configuration not stated), the INHIBITION came to 38.6%.
Under `Cn1ccnc1CN1CCC(CCCc2ccccn2)(C(N)=O)CC1` stands -20.6%.
`CCCS(=O)(=O)N1CCO[C@H]2[C@H](OCc3ccccn3)CC[C@@H]21`: the INHIBITION is on record as 33.5%.
